# Values without a mark were called inactive.
# Test system: Vero E6 infected with SARS-CoV-2
# Assay: inhibition of SARS-CoV-2 cytopathic effect; higher = more antiviral protection, active = above 15
# Conditions: 48 h
SMILES,inhibition of SARS-CoV-2 cytopathic effect (1 nM) [%],inhibition of SARS-CoV-2 cytopathic effect (8.33 nM) [%],inhibition of SARS-CoV-2 cytopathic effect (100 nM) [%],inhibition of SARS-CoV-2 cytopathic effect (833.33 nM) [%],inhibition of SARS-CoV-2 cytopathic effect (10000 nM)
CN(c1ccc(NC(=O)Nc2ccccc2)cc1)S(=O)(=O)c1cnn(-c2ccc(F)cc2)c1,2.37,2.39,0.06,-1.77,0.18%
CC(=O)OCC1=C(C(=O)O)N2C(=O)[C@@H](NC(=O)CSc3ccncc3)[C@H]2SC1 [cephapirin],-1.67,4.78,6.28,5.89,2.88%
COc1ccc2[nH]cc(CCNC(C)=O)c2c1 [melatonin],2.18,0.84,2.24,2.42,-2.74%
CC(C)(Oc1ccc(C(=O)c2ccc(Cl)cc2)cc1)C(=O)O [fenofibric-acid],0.66,-0.84,0.44,1.29,-0.37%
OCCNC1CCCc2c1[nH]c1ccc(-c3ccccc3)cc21 (stereo not given) [casin],-1.66,3,1.22,-2.43,14.4%
C=C(C)CN1CC[C@]23c4c5ccc(O)c4O[C@H]2c2[nH]c4ccccc4c2C[C@@]3(O)C1C5,1.25,-1.87,0.33,0.21,1.05%
CCCCCCOc1ccccc1C(N)=O [exalamide],-5.16,-3.3,-2.73,-0.34,-3.76%
CC(C)(OCc1nn(Cc2ccccc2)c2ccccc12)C(=O)O [bindarit],-0.08,-0.77,0.47,-2.78,-0.8%
O=C(/C=C/c1ccc(O)cc1)c1ccc(O)cc1O [isoliquiritigenin],-2.47,-0.17,1.21,0.63,10.8%
C[C@@H]1COCCN1c1cc(=O)n2c(n1)N(Cc1cncc(Cl)c1)[C@H](C(F)(F)F)CC2,-2.96,2.22,-0.24,7.24,44.4% (active)
N#Cc1cccc(-c2nc(-c3cccnc3)no2)c1,-1.62,0.72,-0.15,-1.08,2.85%
Cc1nc2ccccc2c(-c2ccc3c4c(ccnc24)CCO3)c1[C@H](OC(C)(C)C)C(=O)O,-1.93,-2.73,-4.38,-4.78,-3.59%
Cn1cc(C2=C(c3ccc(Cl)cc3Cl)C(=O)NC2=O)c2ccccc21,2.26,6.22,4.19,1.47,20.8% (active)
CCOC(=O)Nc1ccc2c(c1)N(C(=O)CCN(CC)CC)c1ccccc1S2 [ethacizin],-5.42,-5.11,-2.38,-1.38,2.9%
CC1=C(/C=C/C(C)=C/C=C/C(C)=C/C=C/C=C(C)/C=C/C=C(C)/C=C/C2=C(C)CCCC2(C)C)C(C)(C)CCC1 [beta-carotene],-0.41,1.55,1.56,1.85,-0.57%
Nc1nc(=O)c2sc(=O)n([C@@H]3O[C@H](CO)[C@@H](O)[C@H]3O)c2[nH]1,2.96,0.81,-0.66,1.35,-1.43%
CC(C)NCC(O)c1ccc([N+](=O)[O-])cc1 (stereo not given) [nifenalol],-3.06,0.04,-1.08,0.11,-2.75%
CC(=O)O[C@H]1C[C@H](O[C@H]2[C@@H](O)C[C@H](O[C@H]3[C@@H](O)C[C@H](O[C@H]4CC[C@@]5(C)[C@H](CC[C@@H]6[C@@H]5C[C@@H](O)[C@]5(C)[C@@H](C7=CC(=O)OC7)CC[C@]65O)C4)O[C@@H]3C)O[C@@H]2C)O[C@H](C)[C@H]1O[C@@H]1O[C@H](CO)[C@@H](O)[C@H](O)[C@H]1O [lanatoside-C],0.4,-0.46,-8.78,-9.54,-11.4%

# From the supplement of paper PMC13380429
